Screening data from PubChem.
An excerpt weighted towards active compounds, which were near 1.7% of everything screened.
SSB-PriA inh: blocks PriA binding to SSB C-terminal tail | inhibition, % at 33 µM | 430,000 compounds, 0.6% hits | AlphaScreen SSBct-PriA binding, biotinylated peptide | AID 1272365; in the data active = inhibition mostly above about 37%, no sharp cut-off; inactive = mostly below about 20%;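 also: plate controls were negative control peptide for no effect and reference peptide for full effect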
Y pestis TopoI: inhibitors of Yersinia pestis topoisomerase I; Y. pestis Topo-I cleavage product accumulation, plate reader; activity, % at 10 µM; 360,000 compounds, 0.064% hits; AID 504884; in the data active = activity above about 50%, passing the limit was not always enough
BJeLR lethal: kills HRASV12-expressing BJeLR cells | BJeLR (HRASV12) viability, CellTiter-Glo ATP luminescence, 48 h | inhibition, % (no concentration beside the values) | 300,000 compounds, 0.17% hits; in the data active = inhibition above about 50%
PfHsp40 rescue: restores yeast growth despite PfHsp40 toxicity | S. cerevisiae expressing PfHsp40, growth rescue, ATP luminescence | growth rescue, % at 12.5 µM | 340,000 compounds, 0.68% hits | AID 504582; in the data active = growth rescue above about 28%, passing the limit was not always enough;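 also: yeast W303a lacking pdr1 and pdr3 grown in galactose medium; growth measured after three days at 30 °C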
PrP UTR inh: suppresses PrP 5' UTR mRNA reporter expression | AID 488862 | inhibition, % (test concentration not listed) | 340,000 compounds, 0.35% hits | cell-based PrP 5' UTR mRNA reporter, plate reader; in the data active = inhibition above about 52%; also: 0 = median of the neutral control wells
PrPC surface inh: inhibitors of human cell surface prion protein PrPC | P04156 | TR-FRET read-out | inhibition, % at 13.8 µM | 370,000 compounds, 0.43% hits; in the data active = inhibition above about 24%; also: 0% = median of the test wells and 100% = reference compound wells
PrPC confirm: cell surface PrPC inhibition, TR-FRET confirmation | shares compounds with PrPC surface inh | cell surface PrPC level | inhibition, % at 13.8 µM | 1,500 compounds, 65% hits | AID 743200; in the data active = inhibition above about 25%
LD9 tox: LD9 cell cytotoxicity, PrPc inhibitor counter-screen | shares compounds with PrPC surface inh | LD9 cells cytotoxicity, luminescence viability | inhibition, % at 13.8 µM | 1,500 compounds, 29% hits; in the data active = inhibition above about 9.5%
The depositor's hits bear a star; nt = no result shown.

SMILES	SSB-PriA inh	Y pestis TopoI	BJeLR lethal	PfHsp40 rescue	PrP UTR inh	PrPC surface inh	PrPC confirm	LD9 tox
Cc1csc(NC(=O)CSc2nsc(SCC(=O)Nc3nc(C)cs3)c2C#N)n1	13	-7	-1	1	-129	-7	nt	nt
O=C(O)c1ccccc1Sc1ncnc2sc3c(c12)CCC3	2	5	6	0	-33	45*	63*	-9
CCOc1ccc(-c2ccc(=O)n(CCNC(=O)Nc3cc(F)ccc3F)n2)cc1	-11	nt	nt	nt	nt	nt	nt	nt
CCC(=O)Nc1ccc(C)cc1C	-9	nt	nt	nt	nt	nt	nt	nt
CCCCCCCC/C=C\CCCCCCCC(=O)NCCc1ccc(O)c(O)c1	20	21	nt	20	-3	83*	44*	65*
NC(=O)c1cc(NC(=O)c2cc(Br)c(Br)s2)cc(C(N)=O)c1	6	6	-2	2	-25	46*	47*	0
O=C(Nc1nnc(CCS(=O)(=O)c2ccccc2)o1)c1sc2ccccc2c1Cl	9	nt	nt	nt	nt	nt	nt	nt
O=C(Cn1c(=O)n(Cc2cccs2)c(=O)c2ncccc21)c1ccc2c(c1)OCO2	-13	nt	nt	nt	nt	nt	nt	nt
Cc1cc(C)n(CCNC(=O)C2CSc3nc(C(C)(C)C)cc(=O)n3C2)n1 (stereo not given)	9	nt	nt	nt	nt	nt	nt	nt
CC1CC1C(=O)Nc1nc(-c2cccs2)c(-c2cccs2)s1 (stereo not given)	-16	-18	-5	2	-15	25*	12	-3
NC(=O)COC(=O)CSc1cccc2cccc(Cl)c12	8	8	3	-1	-15	39*	52*	1
Cc1onc(-c2ccccc2)c1C(=O)Oc1cccnc1	-9	-7	2	0	-22	30*	1	-7
Clc1ccc(-c2nc3ccc(Br)cn3c2Cc2cccc(Cl)c2)cc1	nt	nt	nt	nt	nt	30*	53*	-4
Cc1cc(SC(C)C(=O)NCC(=O)Nc2ccc(F)c(F)c2F)nc2ccccc12 (stereo not given)	-7	1	2	13	-7	9	nt	nt
CN(C)c1nc(-c2ccccn2)nnc1-c1ccccc1	98*	1	82*	393*	-9	27*	36*	-1
O=C(NCC(c1ccco1)N1CCN(c2ccc(F)cc2)CC1)c1cc(C2CC2)on1 (stereo not given)	-13	nt	nt	nt	nt	nt	nt	nt
COc1ccc(-c2cn3c(CCC(=O)Nc4nc(C)cs4)csc3n2)cc1	19	nt	nt	nt	nt	nt	nt	nt
Cn1nnn(-c2ccc(NC(=O)c3ccc(S(=O)(=O)N4CCCCC4)cc3)cc2)c1=O	7	nt	nt	nt	nt	nt	nt	nt
COc1cccc(N2CCN(c3ncnc4c3[nH]c3ccccc34)CC2C)c1 (stereo not given)	nt	nt	10	nt	nt	55*	75*	90*
OC[C@@H]1CN(Cc2ccc(Cl)cc2)C[C@H](n2cnc3c(Nc4ccccc4)ncnc32)O1	nt	10	nt	nt	nt	41*	20	-2
NC(=O)c1ccc(-c2ccc(Br)cc2)o1	-5	0	6	1	-9	53*	63*	-9
CCOC(=O)c1c(C)n(CC)c2c1cc(O)c1ccccc12	9	-13	-8	0	-20	25*	11	-4
Cc1ccc(S(=O)(=O)N2CCC(c3nc(-c4ccc(C(F)(F)F)cc4)no3)CC2)cc1C	-6	nt	nt	nt	nt	nt	nt	nt
COc1cccc(OC)c1C(=O)Nc1sc2c(c1C(N)=O)CCN(Cc1ccccc1)C2	1	9	1	2	-11	-7	nt	nt
CC(=O)N1CC(C(=O)N2CCN(C3CCCCC3)CC2)C1	-4	nt	nt	nt	nt	nt	nt	nt
SMILES	SSB-PriA inh	Y pestis TopoI	BJeLR lethal	PfHsp40 rescue	PrP UTR inh	PrPC surface inh	PrPC confirm	LD9 tox
COc1ccc(N(C(=O)c2ccco2)C(C(=O)NC2CCCCC2)c2cccs2)cc1OC (stereo not given)	-3	16	-5	0	-6	0	nt	nt
COc1ccc(OCCC(=O)Nc2nc3cc(OC)ccc3s2)cc1	-7	nt	nt	nt	nt	nt	nt	nt
O=C(CCCN1C(=O)/C(=C\c2ccco2)SC1=S)NNC(=O)c1ccccc1O	9	nt	nt	nt	nt	nt	nt	nt
COc1ccc2cc(C(=O)NN=Cc3sc4ccccc4c3O)ccc2c1	36	nt	nt	nt	nt	nt	nt	nt
C=CCN(CC=C)S(=O)(=O)c1ccc(C(=O)N2CCN(C(=O)c3ccc(S(=O)(=O)N(CC=C)CC=C)cc3)CC2)cc1	-11	nt	nt	nt	nt	nt	nt	nt
COc1cc(C2Nc3ccccc3C(=O)N2c2ccccc2)c(Br)cc1OCC(=O)O (stereo not given)	-9	2	1	-1	-12	26*	18	-3
CCN1CCCc2cc(CCNC(=O)C(=O)NCCN3CCOCC3)ccc21	48	nt	nt	nt	nt	nt	nt	nt
